# Test results from PubChem BioAssay (NCI).
# This is part of a sample that, as a whole, favours compounds with a hit. Of some 83,000 tested, about 20% had one in any assay.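 Plates (96-well) were seeded with cells, treated with compound at one concentration, and incubated for 48 hours before percent growth was determined.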 A number with no mark means an inactive call. Activity calls are given as the source filed them. How the source made its calls: active means growth percent below 10; inactive means the rest.
# Tests used:
# Assay in all cases: NCI-60 one-dose screen, 48 h (100 = growth as untreated, 0 = no growth, -100 = all killed)
# Settings in all cases: 10 µM
# RPMI-8226 leukemia = tested on: RPMI-8226 leukemia
# OVCAR-8 ovarian = tested on: OVCAR-8 ovarian
# OVCAR-5 ovarian = tested on: OVCAR-5 ovarian
# OVCAR-4 ovarian = tested on: OVCAR-4 ovarian
# SK-OV-3 ovarian = tested on: SK-OV-3 ovarian
# IGROV1 ovarian = tested on: IGROV1 ovarian
# OVCAR-3 ovarian = tested on: OVCAR-3 ovarian
# HS 578T breast = tested on: HS 578T breast
# NCI/ADR-RES ovarian = tested on: NCI/ADR-RES ovarian
Compound,growth (RPMI-8226 leukemia),growth (OVCAR-8 ovarian),growth (OVCAR-5 ovarian),growth (OVCAR-4 ovarian),growth (SK-OV-3 ovarian),growth (IGROV1 ovarian),growth (OVCAR-3 ovarian),growth (HS 578T breast),growth (NCI/ADR-RES ovarian)
CNC(=O)c1cccc(N2CCc3c2ccc(NC(=O)Nc2ccc(N4CCN(C)CC4)c(C(F)(F)F)c2)c3F)c1,-41.1% (active),-83.4% (active),-85.1% (active),-86.1% (active),45.3%,-91.7% (active),-80% (active),-1.44% (active),-79.2% (active)
COc1ccc2nc(Cl)c(-c3cc(-c4ccccc4)nc(N)n3)cc2c1,-27% (active),-68.4% (active),51.4%,83.7%,95.1%,52.5%,12.1%,59.3%,-43.1% (active)
Cc1cc(C)nc(SCC(=O)Nc2ccc(S(N)(=O)=O)cc2)n1,99.5%,105%,107%,112%,106%,109%,113%,114%,106%
CC(C)C(=O)Nc1ccc(C(=O)NC(=S)Nc2ccc(C(=O)O)cc2)cc1,128%,111%,96.6%,111%,99.9%,106%,91.1%,98.8%,104%
O=C(N/N=C/c1ccc(-c2cccc([N+](=O)[O-])c2)o1)c1[nH]c2ccc(Br)cc2c1-c1ccccc1,12%,-19.9% (active),23.3%,45.5%,32.2%,33.7%,1.91% (active),-2.96% (active),-50.9% (active)
O=c1[nH][nH]c(Nc2ccccc2)c1N=Nc1ccc(F)cc1,112%,101%,112%,80.5%,94.5%,80.3%,103%,65.2%,100%
c1ccc(C(=C(c2ccc(OCCN3CCCCC3)cc2)c2ccc(OCCN3CCCCC3)cc2)C2CCCC2)cc1,-51.4% (active),-48.8% (active),-22.5% (active),1.48% (active),-45.3% (active),-85.8% (active),-92.9% (active),-9.63% (active),101%
CCOC(=O)c1sc(N/N=C(\C)c2ccc3c(c2)Nc2ccccc2S3)nc1C,20.1%,38.7%,30.6%,44.1%,68.5%,39.6%,46.1%,30.9%,28.8%
COc1ccc(C=CC(=O)c2ccc(-n3c(C)nc4c(cnn4-c4ccccc4)c3=O)cc2)cc1,-18.8% (active),83.4%,111%,65.7%,123%,92.7%,61%,85.5%,62.3%
C[C@H]1[C@H](C)CC[C@]2(COC(=O)CCC(=O)NCC#CCN3CCNCC3)CC[C@]3(C)C(=CC[C@@H]4[C@@]5(C)CCCNC(C)(C)[C@@H]5CC[C@]43C)[C@H]12,-22.9% (active),69%,53.8%,66.1%,51.4%,44.3%,75.6%,60.8%,66.9%
O=C(Cn1cc(CSc2nnc3oc4ccccc4n23)nn1)Nc1cccc(Cl)c1,48.5%,74.9%,87.8%,63.4%,54.3%,78.7%,78.5%,66.6%,53.4%
COc1ccc2[nH]c(O)c(N=NC(=O)COc3ccc(NC(=O)Nc4ccc(Cl)c(Cl)c4)cc3)c2c1,11.1%,-69.2% (active),-21.8% (active),-92.7% (active),-12.4% (active),-4.72% (active),-44.5% (active),-3.4% (active),84.4%
